Screening results deposited in PubChem by National Center for Advancing Translational Sciences (NCATS).
Rows were chosen to be rich in hits. Some 0.9% of all compounds tested hit in one or more screens of this group.
gsp antagonist: antagonists of gsp mutant (McCune-Albright syndrome); gsp-mutant cells, cAMP HTRF, 30 min; Potency, µM (doses to about 76.9 µM), for the others: at the top dose activity change, negative = inhibition, actives largely listed as inhibitors; hit rate 0.4% among 340,000; AID 624288; calls by dose curve; cell line not stated here;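 also: intracellular cAMP measured with PDE inhibitor Ro 20-1724 present during compound exposure; potency is read from the fitted curve at half-maximal effect; % is scaled to controls: 0 for no effect and ±100 for the full control effect; nearly all actives have a fitted effect of over 65% in size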
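G418-selected cells were plated in DMEM/10% FBS for 16-24 h at 37C, then treated with compounds plus the PDE inhibitor […] (300 uM solution added) for 30 min at 37C. Intracellular cAMP was measured by HTRF after 30 min lysis at room temperature.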
gsp ag: gsp mutant agonism. gsp mutant cells, cAMP HTRF, 30 min. Potency, µM (doses to about 76.9 µM), inactives show at the top dose activation (cAMP increase), actives largely listed as activators. hit rate 0.13% among 340,000. AID 624287; active = well fitted activation curve with a large enough effect; inconclusive = small, poorly fitted or top-dose-only effect, or another doubt; inactive = no such curve, though single readings can be large or run the other way; cell line not stated here;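 also: phosphodiesterase inhibitor Ro 20-1724 added with compounds to block cAMP breakdown; potency is read from the fitted curve at half-maximal effect; nearly all actives have a fitted effect of over 60% in size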
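Cells stably selected in G418 were plated at 2000/well, grown 16-24 hr, then given compounds in DMSO with the PDE inhibitor […] (300 uM solution added) for 30 min at 37C; cAMP was read by HTRF.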
RXFP1 antagonist: antagonists of human relaxin receptor RXFP1; HEK293-RXFP1, relaxin-stimulated cAMP HTRF, 30 min; stronger effect = lower value; hit rate 0.59% among 350,000; activity change, negative = inhibition, % at 57.5 µM;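 active = activity change of -60% or lower, but not beyond a set lower limit; inconclusive = change between -60% and -40%, or beyond the set limit; inactive = change above -40%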; also: % is scaled to controls: 0 for no effect and ±100 for the full control effect
Target sequence (Q9HBX9 whole entry, looked up): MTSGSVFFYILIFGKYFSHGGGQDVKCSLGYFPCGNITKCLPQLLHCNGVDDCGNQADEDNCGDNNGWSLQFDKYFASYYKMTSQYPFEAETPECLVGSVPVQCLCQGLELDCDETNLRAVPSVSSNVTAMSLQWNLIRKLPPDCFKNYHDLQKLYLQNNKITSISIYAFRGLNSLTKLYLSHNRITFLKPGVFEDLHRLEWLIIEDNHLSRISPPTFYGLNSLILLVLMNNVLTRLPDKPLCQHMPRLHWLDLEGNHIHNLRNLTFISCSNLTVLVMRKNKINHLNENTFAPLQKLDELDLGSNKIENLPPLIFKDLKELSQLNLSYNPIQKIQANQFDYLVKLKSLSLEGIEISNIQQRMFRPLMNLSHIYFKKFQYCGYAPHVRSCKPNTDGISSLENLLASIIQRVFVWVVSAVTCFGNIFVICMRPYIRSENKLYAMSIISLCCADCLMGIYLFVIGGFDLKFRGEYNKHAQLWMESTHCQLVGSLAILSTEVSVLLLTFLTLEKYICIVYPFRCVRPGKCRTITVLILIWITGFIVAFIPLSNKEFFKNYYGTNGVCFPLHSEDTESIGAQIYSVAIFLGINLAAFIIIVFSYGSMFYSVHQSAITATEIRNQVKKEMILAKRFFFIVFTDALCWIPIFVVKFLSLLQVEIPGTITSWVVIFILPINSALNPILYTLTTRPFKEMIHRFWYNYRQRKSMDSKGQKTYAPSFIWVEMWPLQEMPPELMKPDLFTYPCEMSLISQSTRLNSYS
RXFP1 agonist: activates the human relaxin receptor RXFP1 | Potency, µM (top dose mostly 57.5 µM), for the others: at the highest dose activation, most hits filed as activators | Q9HBX9 | hit rate 0.3% among 370,000 | HEK293T-RXFP1 cAMP TR-FRET, 30 min; response scale: percent of porcine relaxin response, buffer zero; active = well fitted activation curve with a large enough effect; inconclusive = small, poorly fitted or top-dose-only effect; also: potency is read from the fitted curve at half-maximal effect; % is scaled to controls: 0 for no effect and ±100 for the full control effect; nearly all actives have a fitted effect of over 60% in size
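HEK293T cells stably expressing RXFP1 were pretreated with the PDE4 inhibitor Ro 20174, exposed to compounds for 30 min at 37C, lysed, and cAMP was read by TR-FRET. Data normalized to buffer (basal) and 29 nM porcine relaxin (100%).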
Active calls of the source: *; ? = inconclusive; . = not tested or not shown; + = active, no number; [ ] = dose if it differs, or a comment.

SMILES | gsp antagonist | gsp ag | RXFP1 antagonist | RXFP1 agonist
OC(COC(c1ccc(F)cc1)c1ccc(F)cc1)CN1CCc2ccccc2C1 (configuration not stated) | 4% | -56% | -62* | -3%
COc1ccc(CCNC(=O)c2ccc(-c3ccc([N+](=O)[O-])cc3)o2)cc1OC | 32µM* | 0% | 4 | 3%
COc1ccc(-c2csc(NC(=S)NC(=O)c3ccco3)n2)cc1 | 4% | -10% | 1 | 2%
Cc1ccc(C)c(N(C)C(=O)c2ccc3c(=O)n4c(nc3c2)CCCCC4)c1 | -6% | -2% | -102* | -3%
CCOc1ccc(NC(=O)c2cc(C)nc3c2c(C)nn3-c2cccc(F)c2)cc1 | . | . | 0 | 2%
COc1cccc(CNc2cc(C)nc3nc(-c4ccc(C)cc4)nn23)c1 | . | . | . | 20%
CN(C)CCCNC(=S)N(Cc1cccs1)Cc1cc2cc3c(cc2[nH]c1=O)OCCO3 | 2% | ? | -63* | 1%
CO/N=C(\C(=O)N[C@@H]1C(=O)N2C(C(=O)OCOC(=O)C(C)(C)C)=C(C)CS[C@H]12)c1csc(N)n1 | . | . | -36 | .
O=C(NCc1ccco1)c1ccc2c(c1)N(Cc1cccc(Cl)c1)C(=O)c1ccccc1S2=O (configuration not stated) | . | . | 8 | 1%
CC(C)c1nnc(NC(=O)c2nc(S(=O)(=O)Cc3ccc(F)cc3)ncc2Cl)s1 | 28µM* | -17%[15.4 µM] | ? | -3%
Clc1cccc(Cl)c1/C=C/c1nc2ccccc2[nH]1 | 28µM* | -1% | 6 | 5%
COc1ccc(-n2c(SCC(=O)Nc3ccccc3)nc(O)cc2=O)cc1 | -12% | 25% | -39 | -2%
C=CCn1c(=O)c(CCC(=O)Nc2ccc(N3CCOCC3)cc2)nc2cc(C(F)(F)F)ccc21 | -2% | ? | -68* | -2%
CCOC(=O)c1c(NC(=O)CSc2cn(CCNC(=O)c3ccccc3F)c3ccccc23)sc2c1CCCC2 | . | . | . | -2%
CCOc1ccccc1NC(=O)C(C)n1nnc2sc3c(c2c1=O)CCCC3 (configuration not stated) | . | . | 3 | 0%
CC(=O)OCC(=O)[C@@]12N=C(C)O[C@@H]1C[C@H]1[C@@H]3CCC4=CC(=O)C=C[C@]4(C)[C@H]3[C@@H](O)C[C@@]12C | . | . | 1 | .
Cn1c(=O)c2sccc2n2c(CCC(=O)NCc3ccc(Cl)cc3)nnc12 | . | . | 3 | ?
COc1ccccc1NC(=O)CSc1nc2ccccc2c(=O)n1C | 35µM* | -24% | -22 | -1%
Cc1ccc(-n2c(C)nc3c(cnn3-c3ccccc3Cl)c2=O)cc1C | -1% | 11% | 3 | 1%
COc1ccc2c(c1)O[C@@H](c1cccc(C(F)(F)F)c1)[C@H](OC(=O)Nc1ccc(OC(F)F)cc1)C2=O | 11µM* | 8% | . | 4%
COC(=O)c1c(NC(=S)Nc2ccc(CC(=O)O)cc2)sc(C)c1C | 0% | ? | -63* | 18%
COc1ccc(NC(=O)c2ccc(-c3nn(C)c(=O)c4ccccc34)cc2)cc1 | -6% | -2%[15.4 µM] | -12 | 1%
CCN(CC)C(=O)c1ccc2c(=O)n(CCOC)c(=S)[nH]c2c1 | -3% | 15% | 7 | -2%
CCSc1nnc(NC(=O)c2nc(S(=O)(=O)Cc3ccc(F)cc3)ncc2Cl)s1 | 40µM* | -15%[15.4 µM] | ? | -1%
COc1ccc([N+](=O)[O-])cc1NC(=O)COC(=O)Cc1cc(OC)c(OC)c(OC)c1 | 50µM* | 7% | 2 | 1%
SMILES | gsp antagonist | gsp ag | RXFP1 antagonist | RXFP1 agonist
C/C(=N\O)[C@@H](C)NCC(C)(C)CN[C@H](C)/C(C)=N/O | . | . | 36 | .
CCOCC(=O)Nc1nc2ccc(OCC)cc2s1 | -9% | 3% | -4 | 0%
CCCCCCn1c2c(c(=N)c3c1CCC3)CCC2 | 35µM* | 16% | 8 | 3%
COCCNC(=O)c1ccc2c(=O)n(CCc3ccccc3)c(SCC(=O)CC(=O)OC)nc2c1 | . | . | . | 2%
Cn1c(=O)c2[nH]c(CCCc3ccc([N+](=O)[O-])cc3)nc2n(C)c1=O | 8% | 16µM* | 10 | .
CCCCOC(=O)c1ccc(NC(=O)c2cc(-c3ccccc3)on2)cc1 | . | . | . | 7%
Fc1ccc(-c2onc3ccc(C4OCCO4)cc23)cc1 | 11µM* | -10%[15.4 µM] | -4 | -1%
O=C(COc1ccccc1[N+](=O)[O-])OCC(=O)c1ccc(Br)s1 | 22% | 10µM* | 15 | .
